Gal4-VP16 FLuc = inhibits Gal4-VP16 luciferase reporter, ROR gamma counter-screen; hit rate 3.5% among 310,000; Drosophila S2 Gal4-VP16 UAS-luciferase, luminescence, 20 h; AID 2546; Potency, µM (top dose mostly 53.6 µM), for the others: at the highest dose activity, negative = inhibition, actives largely listed as inhibitors;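 further: Gal4-VP16 expression switched on by copper sulfate through the metallothionein promoter; nearly all actives have a fitted effect of over 50% in size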
ELG1 repair inh = blocks ELG1-dependent DNA repair in HEK293T cells; hit rate 2.3% among 330,000; AID 504467; HEK293T ELG1-luciferase reporter, luminescence, 16 h; DNA damage induced by 5-fluorouridine; Potency, µM (titrated, usually from 46.1 µM), inactives show at the highest dose activity change, negative = inhibition, actives largely listed as inhibitors; further: nearly all actives have a fitted effect of over 55% in size
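Step one: seed 2,000 cells per well. Step two: pin-transfer compound or DMSO alongside 5-fluorouridine. Step three: incubate 16 hr, 37 °C, 5% CO2. Step four: add ONE-Glo, wait 30 min, read luminescence.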
TDP1 cell CPT = DT40-hTDP1 cell growth loss with CPT. hit rate 12% among 420,000. Potency, µM (top dose mostly 46.2 µM), inactives show at the highest dose activity change, negative = growth inhibition, usual class: inhibitors. chicken DT40 Tdp1-/-;hTDP1 cells + 20 nM CPT, ATP luminescence, 48 h; further: nearly all actives have a fitted effect of over 55% in size
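Chicken DT40 Tdp1-/- cells complemented with human TDP1, 400 cells/well, exposed to compounds plus 20 nM camptothecin for at least 48 h at 37 C; viability read as ATP content by CellTiter-Glo luminescence.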
RORg inh = blocks mouse ROR gamma transcriptional activity; P51450; Drosophila S2 Gal4-RORgamma UAS-luciferase reporter, 20 h; Potency, µM (series often up to 53.6 µM), without a hit: top-dose activity change, negative = inhibition, most hits filed as inhibitors; hit rate 5.4% among 310,000; AID 2551; further: nearly all actives have a fitted effect of over 60% in size
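Schneider cells (Drosophila), stable Gal4 DBD–ROR gamma + UAS-luc; 1 hr cmpd preincubation; Cu2+ induction 700 uM final; 20 hr ambient; luminescence.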
ALOX12 inh = ALOX12 (human) lipoxygenase inhibition | P18054 | purified 12hLO, xylenol orange hydroperoxide absorbance | Potency, µM (highest dose often 108 µM), for inactives: at the highest dose activity change, negative = inhibition, usual class: inhibitors | hit rate 1.1% among 580,000
Target sequence (P18054 whole entry, looked up): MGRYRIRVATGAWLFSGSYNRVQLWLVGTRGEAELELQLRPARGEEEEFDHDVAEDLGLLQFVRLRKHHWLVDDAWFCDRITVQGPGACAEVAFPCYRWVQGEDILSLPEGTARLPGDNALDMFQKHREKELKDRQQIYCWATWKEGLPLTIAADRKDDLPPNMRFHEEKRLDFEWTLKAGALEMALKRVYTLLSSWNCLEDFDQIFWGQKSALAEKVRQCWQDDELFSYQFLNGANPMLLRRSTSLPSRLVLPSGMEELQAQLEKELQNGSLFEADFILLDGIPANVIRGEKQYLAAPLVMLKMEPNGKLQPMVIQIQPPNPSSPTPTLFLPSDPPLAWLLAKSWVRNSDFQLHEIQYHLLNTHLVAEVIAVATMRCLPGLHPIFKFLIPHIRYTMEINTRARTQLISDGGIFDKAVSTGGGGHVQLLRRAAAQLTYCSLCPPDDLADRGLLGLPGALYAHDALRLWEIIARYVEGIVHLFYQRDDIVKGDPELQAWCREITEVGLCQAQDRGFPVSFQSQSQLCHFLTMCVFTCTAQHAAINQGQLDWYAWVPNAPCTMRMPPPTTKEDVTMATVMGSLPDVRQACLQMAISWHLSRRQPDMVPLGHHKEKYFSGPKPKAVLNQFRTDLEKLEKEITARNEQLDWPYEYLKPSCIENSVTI
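Purified human 12hLO at 150 nM in 25 mM Hepes, 0.01% Triton X-100, pH 7.0, preincubated 15 min at room temperature with compound. Reaction started with 40 uM arachidonic acid, 30 min at room temperature. Hydroperoxide measured by Fe-xylenol orange, 573/405 nm absorbance ratio.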
TDP1 cell noCPT = qHTS for Inhibitors of human tyrosyl-DNA phosphodiesterase 1 (TDP1): qHTS in cells in absence of CPT; DT40 Tdp1-/- hTDP1 cells, no CPT, ATP luminescence, 48 h; Potency, µM (highest dose often 46.2 µM), for the others: at the top dose activity change, negative = growth inhibition, actives largely listed as inhibitors; hit rate 15% among 420,000; further: nearly all actives have a fitted effect of over 55% in size
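Compound effects on proliferation are scored in DT40 Tdp1-/-;hTDP1 cells in the absence of CPT. ATP levels (CellTiter-Glo luminescence) are recorded after a ≥48 hr, 37 °C incubation.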
Active calls of the source: *; ! = not active in a repeat; [ ] = remark or other dose. Only some compounds are listed: those with a hit (about 15% of all), similar ones and a draw of the others. The call rests on the fitted dose curve; in most records, active means well fitted curve in the direction sought with a large enough effect; inconclusive means small, poorly fitted or top-dose-only effect, or another doubt; inactive means no such curve, though single readings can be large; an effect the other way counts as inactive or inconclusive. On the % scale 0 is the no-effect control and ±100 the full control effect; potency means the concentration at half of the fitted maximal effect.

Results for CCc1nnc2n1N(C(C)=O)C(c1ccc(C(C)(C)C)cc1)=C(C(C)=O)S2 ?
TDP1 cell CPT: 8.2µM*; ALOX12 inh: 5%; TDP1 cell noCPT: 12µM*

What do the screens show for `CCc1cc(=O)oc2cc(OCC(=O)N3CCCc4cc(OC)ccc43)ccc12`?
ALOX12 inh: -2%

What do the screens show for `Cc1cc(C)c2c(CN3CCN(Cc4ccccc4)CC3)cc(=O)oc2c1`?
Gal4-VP16 FLuc: 4%; ELG1 repair inh: -4%; TDP1 cell CPT: inconclusive; RORg inh: 4%; ALOX12 inh: 14µM*!; TDP1 cell noCPT: -29%

How did COc1cc2ncnc(NCc3ccc(Cl)cc3)c2cc1OC do in these assays?
Gal4-VP16 FLuc: 4%[10 µM]; ELG1 repair inh: inconclusive; TDP1 cell CPT: inconclusive; RORg inh: 10%; ALOX12 inh: -20%; TDP1 cell noCPT: inconclusive

How did CCOC(=O)CN(C)C(=O)c1cnn(-c2ncc3c(n2)-c2ccccc2CCC3)c1C do in these assays?
TDP1 cell CPT: 4%[9.04 µM]; ALOX12 inh: -1%; TDP1 cell noCPT: inconclusive

How did O=C(Nc1ncc(S(=O)(=O)c2ccc([N+](=O)[O-])cc2)s1)c1cccnc1 do in these assays?
Gal4-VP16 FLuc: -6%; ELG1 repair inh: -3%; TDP1 cell CPT: 5.8µM*; RORg inh: -5%; ALOX12 inh: 0%; TDP1 cell noCPT: 18µM*

How did O=C(NC1CCCc2c1cnn2-c1ccc(F)cc1F)c1c(F)cccc1Cl (centres undefined) do in these assays?
ALOX12 inh: 27%

What do the screens show for `CCOC(=O)N1CCC(NC(=O)C2CCN(C(=O)c3cc4oc(C)cc4n3Cc3c(F)cccc3Cl)CC2)CC1`?
Gal4-VP16 FLuc: inconclusive; ELG1 repair inh: inconclusive; TDP1 cell CPT: inconclusive; RORg inh: inconclusive; ALOX12 inh: -13%; TDP1 cell noCPT: 15µM*

How did COc1ccc2nc3oc(C(=O)Nc4cccc(C(F)(F)F)c4)cc3cc2c1 do in these assays?
TDP1 cell CPT: 13µM*; ALOX12 inh: -5%; TDP1 cell noCPT: 12µM*

What do the screens show for `COc1ccc(C(=O)C2CCCN(Cc3cccn3-c3ccccn3)C2)c(OC)c1` (centres undefined)?
Gal4-VP16 FLuc: 1%; ELG1 repair inh: inconclusive; TDP1 cell CPT: 8.2µM*; RORg inh: 16%; ALOX12 inh: -2%; TDP1 cell noCPT: 6.5µM*

How did O=C(NCc1ccccc1Cl)C1CCC(=O)N(C2CCCC2)C1 (centres undefined) do in these assays?
Gal4-VP16 FLuc: 1%; ELG1 repair inh: 11%; TDP1 cell CPT: -24%; RORg inh: -4%; ALOX12 inh: -2%; TDP1 cell noCPT: 5%

What do the screens show for `CC(C)C(=O)Nc1sc2c(c1-c1nc3ccccc3[nH]1)CCCC2`?
Gal4-VP16 FLuc: 0%; ELG1 repair inh: -6%; TDP1 cell CPT: inconclusive; RORg inh: 11µM*; ALOX12 inh: -6%; TDP1 cell noCPT: inconclusive

What do the screens show for `COC(=O)c1ccccc1NC(=O)c1nc(S(=O)(=O)Cc2ccccc2)ncc1Cl`?
Gal4-VP16 FLuc: 3.2µM*; ELG1 repair inh: -13%; TDP1 cell CPT: 2.9µM*; RORg inh: inconclusive; ALOX12 inh: 16%; TDP1 cell noCPT: 1.3µM*

What do the screens show for `Cc1cccc(NC(=S)N/N=C/c2ccc(Cl)c([N+](=O)[O-])c2)c1`?
Gal4-VP16 FLuc: 4µM*; ELG1 repair inh: 11%; TDP1 cell CPT: inconclusive; RORg inh: 1.6µM*; ALOX12 inh: -15%; TDP1 cell noCPT: inconclusive

Results for Cc1ccc(C2Cn3nnc(C(=O)N4CCN(C(=O)c5ccsc5)CC4)c3CO2)cc1 (centres undefined) ?
ALOX12 inh: 20%

Results for CCOc1ccc2oc(C(=O)N(C)CC(=O)Nc3ccc(OCC)c(OCC)c3)c(C)c2c1 ?
ELG1 repair inh: inconclusive; TDP1 cell CPT: inconclusive; ALOX12 inh: -1%; TDP1 cell noCPT: 18µM*

What do the screens show for `COc1cc(Cn2c3ccc(NC(=O)CCc4ccccc4)cc3c(=O)n2C)ccc1F`?
TDP1 cell CPT: 6.5µM*; ALOX12 inh: inconclusive; TDP1 cell noCPT: 2.9µM*

What do the screens show for `O=C(NNc1ccc([N+](=O)[O-])cc1)Nc1ccccc1`?
Gal4-VP16 FLuc: 15%; ELG1 repair inh: 0%; TDP1 cell CPT: 1%; RORg inh: 23%; ALOX12 inh: inconclusive; TDP1 cell noCPT: inconclusive

What do the screens show for `CC1(C)Cc2ccccc2-c2nc(CN3CCCCC3)[nH]c(=O)c21`?
ALOX12 inh: 46%

Results for CCOC(=O)c1cc(CC)sc1NC(=O)c1cc(OC)c(OC)c(OC)c1 ?
Gal4-VP16 FLuc: -2%; ELG1 repair inh: inconclusive; TDP1 cell CPT: inconclusive; RORg inh: -27%; ALOX12 inh: inconclusive; TDP1 cell noCPT: 18µM*

Results for CCOC(=O)[C@]12CCCC=C1N(CCC1=CCCCC1)C(=O)[C@H](CC(=O)NCCC(C)C)C2 ?
TDP1 cell CPT: 15µM*; ALOX12 inh: inconclusive; TDP1 cell noCPT: 12µM*

Results for COc1ccccc1-c1nc2nccc(-c3ccc(Cl)cc3)n2n1 ?
ALOX12 inh: -12%

What do the screens show for `CCCCC(=O)N(C)c1c(CC)nc2c(OCCOc3ccccc3)cccn12`?
TDP1 cell CPT: 18µM*; ALOX12 inh: -5%; TDP1 cell noCPT: 26µM*

Results for Cc1cnc(NC(=O)CCOc2cccc(Br)c2)s1 ?
ALOX12 inh: 24%

Results for O=C(CCCc1cccs1)Nc1nc(-c2ccc(F)cc2)cs1 ?
Gal4-VP16 FLuc: -23%; ELG1 repair inh: 19%; TDP1 cell CPT: inconclusive; RORg inh: 35%[10 µM]; ALOX12 inh: -10%; TDP1 cell noCPT: 8.2µM*

Results for COCCOC(=O)c1c(C)oc2ccc(NS(=O)(=O)c3cccs3)cc12 ?
Gal4-VP16 FLuc: 0%; ELG1 repair inh: -8%; TDP1 cell CPT: 7%; RORg inh: 32%; ALOX12 inh: -15%; TDP1 cell noCPT: -4%

Results for CCCCn1c(SCC(=O)NC2CCCC2)nc2ccccc2c1=O ?
ELG1 repair inh: 3%; TDP1 cell CPT: -11%; ALOX12 inh: -22%; TDP1 cell noCPT: -23%
